# PubChem BioAssay (NCATS)
# Results filed as inconclusive are left out. Calls of active or inactive are those of the source. Unless noted, calls come from the whole dose curve; as a rule, active = well fitted curve in the direction sought with a large enough effect; inconclusive = small, poorly fitted or top-dose-only effect, or another doubt; inactive = no such curve, though single readings can be large; an effect the other way counts as inactive or inconclusive.
# Key:
# [1] = Cytotoxicity counterscreen for inhibitors of SARS-CoV-2 cell entry (AID 1645845; calls by dose curve; note: nearly all actives have a fitted effect of over 50% in size)
# Summary of the method: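 Counterscreen run in the same HEK293-ACE2 line as the pseudotyped-particle entry assay, without particles. Viability after 48 h at 37 C was read as ATP luminescence, scaled between cell-containing and cell-free wells.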
# [2] = Primary qHTS to identify inhibitors of SARS-CoV-2 cell entry (AID 1645846; calls by dose curve; note: nearly all actives have a fitted effect of over 45% in size); settings: activity change, negative = inhibition: at 57.1 µM (top of the series) unless noted
# Summary of the method: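 HEK293 cells stably expressing human ACE2, pre-treated 1 h with compound, then infected with MLV particles pseudotyped with Wuhan-Hu-1 spike (C-terminal 19-aa truncation). Luciferase luminescence after 48 h at 37 °C, normalised to spike PP and bald PP.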
# CRL-7250 = normal cell line; experiment: qHTS assay to identify novel small-molecules to repurpose for Merkel cell carcinoma treatment (AID 1296009); settings: MCC and control cell lines, CellTiter-Glo viability, 72 h; series mostly up to 92 µM; note: nearly all actives have a fitted effect of over 60% in size
# Summary of the method: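 Dose-response viability screen; 72 hr exposure at 37 degree celsius; CellTiter-Glo added, 10 min room temperature, luminescence read; RLUs scaled between no-cell and DMSO wells.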
# [3] = P-glycoprotein substrates identified in KB-3-1 adenocarcinoma cell line, qHTS therapeutic library screen (AID 1346986);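 note: potency is the fitted concentration of half-maximal effect; potency is for cytotoxicity meaning loss of cell viability; nearly all actives have a fitted effect of over 60% in size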
# Summary of the method: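 In 1536-well format, 500 cells/well received pinned compound titrations and were incubated 72 h, 5% CO2. Viability was read by CellTiter-Glo; cytotoxic if AC50 < 10 uM and efficacy >50%.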
# [4] = P-glycoprotein substrates identified in KB-8-5-11 adenocarcinoma cell line, qHTS therapeutic library screen (AID 1346987); note: potency is the fitted concentration of half-maximal effect; nearly all actives have a fitted effect of over 65% in size
# Summary of the method: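 Compounds are pinned in dose-response onto KB-8-5-11 cells (500 cells/well, colchicine-free medium) and left 72 h at 37 degree C. CellTiter-Glo luminescence then yields AC50 values.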
# [5] = Primary qHTS for inhibitors of nuclear receptor binding SET domain protein 2 (NSD2) in an isogenic RCH-ACV NSD2 p.E1099K mutant (9B) (AID 1645876); note: potency is the fitted concentration of half-maximal effect; nearly all actives have a fitted effect of over 70% in size
# [6] = Primary qHTS for inhibitors of nuclear receptor binding SET domain protein 2 (NSD2) in an RCH-ACV wild type WT cells (2C) (AID 1645877); note: potency is the fitted concentration of half-maximal effect; nearly all actives have a fitted effect of over 70% in size
# [7] = qHTS for Inhibitors of the Functional Ribonucleoprotein Complex (vRNP) of Lassa (LASV) Arenavirus: LASV Primary Screen - GLuc reporter signal (AID 1347082; calls by dose curve; tested in HEK293 reporter line; note: potency is the fitted concentration of half-maximal effect; nearly all actives have a fitted effect of over 60% in size)
# [8] = biological target: Catechol O-methyltransferase (Homo sapiens) (UniProt P21964); experiment: Confirmatory Screen for Target Class Profiling of Small Molecule Inhibitors of Methyltransferases (AID 1745852; calls by dose curve; note: potency is the fitted concentration of half-maximal effect); settings: MTase-Glo luminescence, SAH detection, recombinant enzyme; measured here: COMT max response; stronger effect = lower value
# [9] = biological target: Guanidinoacetate N-methyltransferase (Homo sapiens) (UniProt Q14353); experiment: as above; settings: activity change, negative = inhibition: at 57.3 µM (top of the series) unless noted
# [10] = biological target: Nicotinamide N-methyltransferase (Homo sapiens) (UniProt P40261); experiment: as above; settings: MTase-Glo luminescence, SAH detection, recombinant enzyme; measured here: NNMT max response; stronger effect = lower value
# [11] = biological target: Phenylethanolamine N-methyltransferase (Homo sapiens) (UniProt P11086); experiment: as above; settings: MTase-Glo luminescence, SAH detection, recombinant enzyme; measured here: PNMT max response; stronger effect = lower value
# [12] = biological target: Glutathione peroxidase 1 (Homo sapiens) (UniProt P07203); experiment: Primary qHTS Assay for Inhibitors of Recombinant Selenoprotein Glutathione Peroxidase 1 (GPX1) (AID 1845191); note: nearly all actives have a fitted effect of over 65% in size
# Summary of the method: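 GR-coupled readout: NADPH consumption tracked by fluorescence, ex 340/em 450 nm, at t=0 and after 15 min at RT. Final mix 10 nM GPX1, 1 mM GSH, 0.5 mM CHP, 0.5 mM NADPH, 100 nM GR, 0.01% BSA, following 30 min enzyme–compound preincubation.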
# Chain of Glutathione peroxidase 1 (Homo sapiens) (P07203 whole entry, looked up): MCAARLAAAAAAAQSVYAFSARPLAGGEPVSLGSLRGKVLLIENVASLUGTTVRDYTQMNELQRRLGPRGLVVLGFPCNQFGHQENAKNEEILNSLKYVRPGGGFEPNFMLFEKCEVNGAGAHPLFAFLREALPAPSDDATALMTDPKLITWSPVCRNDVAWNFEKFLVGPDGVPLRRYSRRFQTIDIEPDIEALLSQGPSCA
# Chain of Nicotinamide N-methyltransferase (Homo sapiens) (P40261 whole entry, looked up): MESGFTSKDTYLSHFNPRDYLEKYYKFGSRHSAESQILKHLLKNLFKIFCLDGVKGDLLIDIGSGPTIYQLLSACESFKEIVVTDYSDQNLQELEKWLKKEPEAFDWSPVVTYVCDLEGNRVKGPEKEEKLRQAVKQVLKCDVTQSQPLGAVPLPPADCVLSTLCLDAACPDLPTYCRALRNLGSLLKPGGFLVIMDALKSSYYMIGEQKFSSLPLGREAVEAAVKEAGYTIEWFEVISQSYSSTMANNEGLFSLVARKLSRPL
# Chain of Catechol O-methyltransferase (Homo sapiens) (P21964 whole entry, looked up): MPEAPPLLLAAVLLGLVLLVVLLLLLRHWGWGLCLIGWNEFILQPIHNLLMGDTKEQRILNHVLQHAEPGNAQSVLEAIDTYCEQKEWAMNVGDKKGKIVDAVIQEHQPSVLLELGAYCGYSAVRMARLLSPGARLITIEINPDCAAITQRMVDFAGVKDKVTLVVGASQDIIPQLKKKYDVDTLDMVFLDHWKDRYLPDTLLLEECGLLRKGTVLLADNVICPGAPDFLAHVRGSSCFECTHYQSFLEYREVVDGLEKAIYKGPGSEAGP
# Chain of Phenylethanolamine N-methyltransferase (Homo sapiens) (P11086 whole entry, looked up): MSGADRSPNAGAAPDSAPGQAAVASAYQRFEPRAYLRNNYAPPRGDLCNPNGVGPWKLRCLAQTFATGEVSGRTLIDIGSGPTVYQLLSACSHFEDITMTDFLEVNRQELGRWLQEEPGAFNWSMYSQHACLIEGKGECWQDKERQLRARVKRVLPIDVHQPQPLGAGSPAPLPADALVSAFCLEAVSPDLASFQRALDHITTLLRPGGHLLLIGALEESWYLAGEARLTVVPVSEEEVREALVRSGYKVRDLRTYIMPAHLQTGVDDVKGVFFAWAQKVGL
compound,measurement,setting,value
Cc1c(-c2ccnn2C)cc(C(=O)NCc2ccc(S(C)(=O)=O)cn2)c(=O)n1-c1cccc(C(F)(F)F)c1,Potency,[1],inactive
same,Potency,[2],inactive
same,Potency,CRL-7250,inactive
CCCCOc1nc(N)c2c(n1)N(Cc1cccc(CN3CCCC3)c1)CC(=O)N2,Potency,[1],inactive
same,"activity change, negative = inhibition",[2],-22.5%
same,Potency,CRL-7250,inactive
COc1cc(S(C)(=O)=O)ccc1Nc1nc2ccc(-c3ccc(NC(=O)[C@H](C)c4ccc(F)cc4)cc3)cn2n1,Potency,[1],inactive
same,Potency,CRL-7250,inactive
CC(C)N(C[C@H]1O[C@@H](n2cnc3c(N)ncnc32)[C@H](O)[C@@H]1O)C1CC(CCc2nc3ccc(C(C)(C)C)cc3[nH]2)C1 (stereo not given in full),Potency,[1],inactive
same,Potency,[2],inactive
same,Potency,CRL-7250,inactive
CC(C)(O)/C=C/C(=O)[C@](C)(O)[C@H]1[C@H](O)C[C@@]2(C)[C@@H]3CC=C4[C@@H](C=C(O)C(=O)C4(C)C)[C@]3(C)C(=O)C[C@]12C,Potency,[3],94.4 nM (active)
same,Potency,[4],0.237 µM (active)
same,Potency,[5],42.2 nM (active)
same,Potency,[6],37.6 nM (active)
CC(C)OC(=O)CCCC=CC[C@@H]1[C@H](C=C[C@@H](O)COc2cccc(C(F)(F)F)c2)[C@H](O)C[C@@H]1O,Potency,[7],38.5 µM (active)
CC1Oc2cc3c(-c4c(O)cc(O)c5c(O)c6c(cc45)OC(C)C(C)C6=O)c(O)cc(O)c3c(O)c2C(=O)C1C (stereo not given),Potency,[3],5800 nM (active)
same,Potency,[4],8.2 µM (active)
same,Potency,[5],1300 nM (active)
same,Potency,[6],1160 nM (active)
same,activity,[8],-48.2%
same,Potency,[9],24.1 µM (active)
same,activity,[10],-21.1%
same,activity,[11],-60.9%
same,Potency,[12],inactive
